Source: PubChem BioAssay (Tox21)
“And” between values parts separate entries of the source, which are not always exact repeats. Identical values can stand only once. Inconclusive results are not listed. Some structures have more than one record in an assay (separate samples or runs), and their calls can disagree. The source made the active and inactive calls. Unless noted, calls follow the shape of the dose curve; as a rule, active = well fitted curve in the direction sought with a large enough effect in the repeat runs; inconclusive = weak or mixed curves; inactive = no such curve, though single readings can be large; an effect the other way counts as inactive or inconclusive.

Columns and labels:
[1] = qHTS assay to identify small molecule agonists of H2AX - cell viability counter screen (AID 1224847; calls by dose curve; also: nearly all actives have a fitted effect of over 30% in size; also: potency is read from the fitted curve at half-maximal effect)
How it was run: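 We seed wild-type CHO-K1 cells overnight, treat them for 3 hr at 37C with compounds in 15-concentration series, and quantify remaining viability by CellTiter-Glo luminescence.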

[2] = qHTS assay to identify small molecule antagonists of the estrogen related receptor (ERR) signaling pathway from Tox21 library (AID 1224848); also: nearly all actives have a fitted effect of over 50% in size; also: potency is read from the fitted curve at half-maximal effect
How it was run: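 Antagonist-mode screen of the Tox21 10K library in an NTP-provided ERR reporter cell line; 18 h compound exposure at 37 C, luminescence measured with ONE-Glo.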

[3] = qHTS assay to identify small molecule agonists of the estrogen related receptor (ERR) signaling pathway from Tox21 library (AID 1224849; calls by dose curve; also: % is scaled to controls: 0 for no effect and ±100 for the full control effect; nearly all actives have a fitted effect of over 15% in size); conditions: ERR reporter cell line, ONE-Glo luciferase, 18 h
How it was run: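 Six hours post-seeding at 37 C/5% CO2, ERR cells receive DMSO-solubilised compounds; after 18 h at 37 C, ONE-Glo reagent is applied and luminescence recorded.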

[4] = qHTS RealTime-Glo MT Cell Viability Assay in HEK293 cells - 32 hour (AID 1224868); also: nearly all actives have a fitted effect of over 50% in size; also: potency is read from the fitted curve at half-maximal effect
How it was run: (§1)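 Nonlytic real-time viability readout: viable cells convert prosubstrate to NanoLuc substrate, giving luminescence proportional to live cell number. HEK293, 600 cells/well, compound added after 5 h, continuous culture at 37 C.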

[5] = A CellTox Green Cytotoxicity Assay to monitor cytotoxicity in HEK293 cells - 0 hour (AID 1224869); also: % is scaled to controls: 0 for no effect and ±100 for the full control effect; nearly all actives have a fitted effect of over 50% in size
How it was run: (§2)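 Seeding of HEK293 cells together with cytotoxicity dye preceded a 5 h incubation at 37 C/5% CO2. Test compounds in DMSO were then added and fluorescence monitored across 40 h.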

[6] = qHTS RealTime-Glo MT Cell Viability Assay in HepG2 cells - 40 hour (AID 1224870); also: nearly all actives have a fitted effect of over 50% in size; also: potency is read from the fitted curve at half-maximal effect
How it was run: (§3)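 Real-time viability: cells seeded at 600 per well together with NanoLuc and cell-permeant prosubstrate, compounds added after 5 h incubation. Luminescence tracked at 0, 8, 16, 24, 32 and 40 h of exposure.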

[7] = A CellTox Green Cytotoxicity Assay to monitor cytotoxicity in HEK293 cells - 40 hour (AID 1224871); also: nearly all actives have a fitted effect of over 45% in size; also: potency is read from the fitted curve at half-maximal effect
How it was run: as §2

[8] = qHTS RealTime-Glo MT Cell Viability Assay in HEK293 cells - 16 hour (AID 1224872); also: nearly all actives have a fitted effect of over 50% in size; also: potency is read from the fitted curve at half-maximal effect
How it was run: as §1

[9] = qHTS RealTime-Glo MT Cell Viability Assay in HepG2 cells - 8 hour (AID 1224873); also: nearly all actives have a fitted effect of over 55% in size; also: potency is read from the fitted curve at half-maximal effect
How it was run: as §3

[10] = qHTS RealTime-Glo MT Cell Viability Assay in HEK293 cells - 40 hour (AID 1224874); conditions: RealTime-Glo luminescence; max response: stronger effect = lower value; also: nearly all actives have a fitted effect of over 50% in size; also: potency is read from the fitted curve at half-maximal effect; as to max response: % is scaled to controls: 0 for no effect and ±100 for the full control effect
How it was run: (§4)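 Tox21 screen in HEK293 using RealTime-Glo MT chemistry, with cells and reagent co-dispensed. Luminescence proportional to viable cell number was captured at intervals during 40 h compound exposure at 37 C.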

[11] = A CellTox Green Cytotoxicity Assay to monitor cytotoxicity in HepG2 cells - 16 hour (AID 1224876); also: nearly all actives have a fitted effect of over 45% in size; also: potency is read from the fitted curve at half-maximal effect
How it was run: (§5)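 Nonlytic assay: viable cells exclude the dye, so fluorescence scales with cell death. HepG2 at 600 cells/well, compounds added after 5 h, signal read across 40 h.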

[12] = qHTS RealTime-Glo MT Cell Viability Assay in HepG2 cells - 32 hour (AID 1224877); also: nearly all actives have a fitted effect of over 55% in size; also: potency is read from the fitted curve at half-maximal effect
How it was run: (§6)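 Luminescence read-out: viable HepG2 cells reduce a prosubstrate to a NanoLuc substrate, giving a signal proportional to live cell number. Reads taken at 0, 8, 16, 24, 32 and 40 h of compound exposure at 37 C.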

[13] = A CellTox Green Cytotoxicity Assay to monitor cytotoxicity in HepG2 cells - 24 hour (AID 1224878); also: nearly all actives have a fitted effect of over 45% in size; also: potency is read from the fitted curve at half-maximal effect; as to Cytotoxicity: % is scaled to controls: 0 for no effect and ±100 for the full control effect
How it was run: as §5

[14] = A CellTox Green Cytotoxicity Assay to monitor cytotoxicity in HepG2 cells - 40 hour (AID 1224879); also: potency is read from the fitted curve at half-maximal effect; nearly all actives have a fitted effect of over 40% in size
How it was run: as §5

[15] = qHTS RealTime-Glo MT Cell Viability Assay in HEK293 cells - 0 hour (AID 1224880); also: top concentration of the series differs between compounds; % is scaled to controls: 0 for no effect and ±100 for the full control effect; nearly all actives have a fitted effect of over 45% in size
How it was run: as §4

[16] = A CellTox Green Cytotoxicity Assay to monitor cytotoxicity in HEK293 cells - 32 hour (AID 1224881); also: nearly all actives have a fitted effect of over 40% in size; also: potency is read from the fitted curve at half-maximal effect
How it was run: as §2

[17] = A CellTox Green Cytotoxicity Assay to monitor cytotoxicity in HepG2 cells - 0 hour (AID 1224882); also: % is scaled to controls: 0 for no effect and ±100 for the full control effect; nearly all actives have a fitted effect of over 35% in size
How it was run: as §5

[18] = qHTS RealTime-Glo MT Cell Viability Assay in HepG2 cells - 24 hour (AID 1224867); also: nearly all actives have a fitted effect of over 50% in size; also: potency is read from the fitted curve at half-maximal effect
How it was run: as §6

[19] = A CellTox Green Cytotoxicity Assay to monitor cytotoxicity in HEK293 cells - 24 hour (AID 1224875); also: nearly all actives have a fitted effect of over 45% in size; also: potency is read from the fitted curve at half-maximal effect; as to activity change: % is scaled to controls: 0 for no effect and ±100 for the full control effect
How it was run: as §2

[20] = at 92.4 µM (top of the series) unless noted

**Q.** Which results are given for Clc1ccc(COC(Cn2ccnc2)c2ccc(Cl)cc2Cl)cc1 (stereo unspecified)?
**A.** Potency [1]: 66.6 µM (active) and 56.4 µM (active); Potency [2]: 20.2 µM (active) and 21.6 µM (active) and 18.8 µM (active); activity change, positive = activation ([3]; at 42.5 µM (top of the series)): -55.4% (inactive); activity change, positive = activation ([3]; at 92.4 µM (top of the series)): -77.5% (inactive) and -81.9% (inactive); Potency [4]: 18.2 µM (active) and 24.4 µM (active) and 9.52 µM (active); Potency [5]: inactive; Potency [6]: 48.8 µM (active); Potency [7]: 45.7 µM (active) and 54.7 µM (active) and inactive; Potency [8]: 20.4 µM (active) and 19.4 µM (active); Potency [9]: 43.5 µM (active); Potency [10]: 16.2 µM (active) and 24.4 µM (active); Potency [11]: 54.7 µM (active); Potency [12]: 48.8 µM (active); Potency [13]: 45.7 µM (active) and 54.7 µM (active); Potency [14]: 45.7 µM (active) and 54.7 µM (active) and 16.9 µM (active); Potency [15]: inactive; Potency [16]: 45.7 µM (active) and 54.7 µM (active) and inactive; Potency [17]: inactive

**Q.** What does the source list for C[C@@H]1CC[C@@]2(OC1)O[C@H]1[C@@H](O)[C@H]3[C@@H]4CC[C@H]5C[C@@H](O[C@@H]6O[C@H](CO)[C@H](O[C@@H]7O[C@H](CO)[C@@H](O)[C@H](O[C@@H]8OC[C@@H](O)[C@H](O)[C@H]8O)[C@H]7O[C@@H]7O[C@H](CO)[C@@H](O)[C@H](O[C@@H]8O[C@H](CO)[C@@H](O)[C@H](O)[C@H]8O)[C@H]7O)[C@H](O)[C@H]6O)[C@H](O)C[C@]5(C)[C@H]4CC[C@]3(C)[C@H]1[C@@H]2C?
**A.** Potency [1]: 10.7 µM (active); Potency [2]: 23 µM (active); activity change, positive = activation [3, 20]: -74.6% (inactive); Potency [18]: 20.7 µM (active); Potency [4]: 11.6 µM (active); Potency [5]: inactive; Potency [6]: 26.1 µM (active); Potency [7]: 3.68 µM (active); Potency [8]: 9.25 µM (active); Potency [10]: 11.6 µM (active); Potency [19]: 1.31 µM (active); Potency [11]: 13.1 µM (active); Potency [12]: 23.2 µM (active); Potency [13]: 11.6 µM (active); Potency [14]: 11.6 µM (active); Potency [16]: 1.64 µM (active); Potency [17]: inactive

**Q.** What does the source list for N#CSCSC#N?
**A.** Potency [1]: 51.6 µM (active) and 50 µM (active); Potency [2]: 27.9 µM (active) and 60.5 µM (active); activity change, positive = activation [3, 20]: -81.6% (inactive) and -76.5% (inactive); Potency [18]: 50.1 µM (active) and 19.3 µM (active); Potency [4]: 12.6 µM (active) and 21.7 µM (active); Potency [5]: inactive; Potency [6]: 50.1 µM (active) and 21.7 µM (active); Potency [7]: 19.3 µM (active); Potency [8]: 12.6 µM (active) and 15.3 µM (active); Potency [10]: 11.2 µM (active) and 21.7 µM (active); Potency [19]: 54.4 µM (active); Potency [11]: 56.2 µM (active) and 24.3 µM (active); Potency [12]: 50.1 µM (active) and 19.3 µM (active); Potency [13]: 50.1 µM (active) and 19.3 µM (active); Potency [14]: 39.8 µM (active) and 17.2 µM (active); Potency [15]: inactive; Potency [16]: 43.2 µM (active); Potency [17]: inactive

**Q.** Which results are given for CCC[CH2][Sn]([CH2]CCC)([CH2]CCC)[O]C(=O)c1ccccc1?
**A.** Potency [1]: 0.713 µM (active); Potency [2]: 0.486 µM (active); activity change, positive = activation [3, 20]: -78% (inactive); Potency [18]: 0.49 µM (active); Potency [4]: 0.389 µM (active); Potency [5]: inactive; Potency [6]: 0.389 µM (active); Potency [7]: 0.692 µM (active); Potency [8]: 0.436 µM (active); Potency [10]: 0.389 µM (active); Potency [19]: 1.95 µM (active); Potency [11]: 0.692 µM (active); Potency [12]: 0.436 µM (active); Potency [13]: 0.692 µM (active); Potency [14]: 0.549 µM (active); Potency [16]: 0.977 µM (active); Potency [17]: inactive

**Q.** Which Potency [1] does the source give for Clc1ccc(C(Cl)(Cl)Cl)c(Cl)c1 here?
**A.** inactive

**Q.** And the Potency [2]?
**A.** 61.6 µM (active)

**Q.** What about the activity change, positive = activation [3, 20] of the same molecule?
**A.** -45.2% (inactive)

**Q.** What about the Potency [5] of the same molecule?
**A.** inactive

**Q.** What about the Potency [6] of the same molecule?
**A.** inactive

**Q.** And the Potency [11]?
**A.** inactive

**Q.** What about the Potency [12] of the same molecule?
**A.** inactive

**Q.** What about the Potency [15] of the same molecule?
**A.** inactive

**Q.** What about the Potency [17] of the same molecule?
**A.** inactive

**Q.** For c1ccc2cc3c(cc2c1)-c1cccc2cccc-3c12, which Potency [1] is on record?
**A.** inactive

**Q.** What about the Potency [2] of the same molecule?
**A.** inactive

**Q.** And the Potency [18]?
**A.** inactive

**Q.** And the Potency [4]?
**A.** inactive

**Q.** What about the Potency [5] of the same molecule?
**A.** inactive

**Q.** What about the Potency [6] of the same molecule?
**A.** inactive

**Q.** What about the Potency [7] of the same molecule?
**A.** inactive

**Q.** And the Potency [8]?
**A.** inactive

**Q.** And the Potency [9]?
**A.** inactive

**Q.** And the max response [10]?
**A.** 18.7% (inactive)

**Q.** What about the Potency [19] of the same molecule?
**A.** inactive

**Q.** What about the Potency [11] of the same molecule?
**A.** inactive

**Q.** And the Potency [12]?
**A.** inactive

**Q.** And the Potency [13]?
**A.** inactive

**Q.** And the Potency [15]?
**A.** inactive

**Q.** And the Potency [16]?
**A.** inactive

**Q.** And the Potency [17]?
**A.** inactive
